# High-throughput results as filed in PubChem.
# M1 antag: human M1 muscarinic receptor antagonists, primary screen, CHO-K1 cells, Fluo-8 calcium fluorescence, 1536-well; Muscarinic acetylcholine receptor M1 (Homo sapiens), P11229; CHO-K1 hM1, ACh EC80 antagonist; inhibition, % at 3 µM; 360,000 compounds, 1.3% hits; AID 588852, 2011;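 active = percent inhibition above its own plate's cutoff, namely the mean of that plate's compound wells plus 3 SD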;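 note: peak over basal fluorescence ratio during 140 s after agonist addition; 0% = ACh EC80 plus DMSO and 100% = DMSO alone without agonist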
# Target sequence (P11229 whole entry, looked up): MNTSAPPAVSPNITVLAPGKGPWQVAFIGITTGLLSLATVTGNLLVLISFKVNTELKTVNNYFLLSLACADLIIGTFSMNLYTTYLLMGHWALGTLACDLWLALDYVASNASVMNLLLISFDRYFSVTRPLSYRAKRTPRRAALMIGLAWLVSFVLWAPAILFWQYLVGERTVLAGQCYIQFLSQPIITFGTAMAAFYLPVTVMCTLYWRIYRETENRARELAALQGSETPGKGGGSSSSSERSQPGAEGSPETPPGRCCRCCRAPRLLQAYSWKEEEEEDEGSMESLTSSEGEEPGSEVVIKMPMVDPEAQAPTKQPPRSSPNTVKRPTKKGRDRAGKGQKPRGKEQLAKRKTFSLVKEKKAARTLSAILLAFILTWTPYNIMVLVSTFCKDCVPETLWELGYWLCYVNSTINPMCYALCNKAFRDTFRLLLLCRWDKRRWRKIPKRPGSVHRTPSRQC
# CHRM1 agonist: human M1 muscarinic receptor agonists, primary screen, Fluo-8 calcium fluorescence, CHO-K1 cells, HTS; Muscarinic acetylcholine receptor M1 (Homo sapiens), P11229; CHO-K1 hM1, agonist mode; 0% DMSO, 100% acetylcholine EC100; activation, % at 3 µM; 360,000 compounds, 0.33% hits; AID 588814, 2011;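 active = activation above the run's mean compound activation plus 3 SD, cut at about 16% in these data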;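 note: peak over basal fluorescence ratio within a 140 s kinetic read after compound addition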
# M1 PAM parental: nonselective calcium activators in parental CHO-K1 cells, primary screen, counter-screen for M1 PAM project, cell-based, Fluo-8 calcium fluorescence, full deck, 1536-well; ATP EC20; 0% at ATP EC20, 100% at ATP max; activation, % at 3 µM; 360,000 compounds, 0.02% hits;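 active = activation above the run cutoff, the mean activation of all test compounds plus 3 SD, cut at about 40% in these data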;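 note: peak over basal fluorescence ratio in a 140 s read after ATP addition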
# CHO-K1 Ca antag: nonselective inhibitor or artifact in parental CHO-K1 cells. ATP-induced calcium, Fluo-8 fluorescence. inhibition, % at 3 µM. 360,000 compounds, 0.6% hits;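 active = inhibition above a per-plate cutoff, the plate's mean sample inhibition plus 3 SD, cut at about 24% in these data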;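 note: 0% = DMSO plus EC80 ATP and 100% = DMSO alone without ATP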
# CHO-K1 Ca ag: counter-screen for M1 agonists: effect in parental CHO-K1 cells; Fluo-8 calcium fluorescence; scaled to maximal ATP response, vehicle zero; activation, % at 3 µM; 360,000 compounds, 0.48% hits; AID 602248, 2012; in the data active = activation above about 15%;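 note: untransfected CHO-K1 host cells lacking M1 receptor as counterscreen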
# CHRM1 PAM: human M1 muscarinic receptor positive allosteric modulators, primary screen, CHO-K1 cells, Fluo-8 calcium fluorescence, 1536-well. Muscarinic acetylcholine receptor M1 (Homo sapiens), P11229. CHO-K1 hM1, ACh EC20; 0% = ACh EC20, 100% = maximal ACh. activation, % at 3 µM. 360,000 compounds, 0.088% hits; in the data active = activation above about 19%, passing the limit was not always enough
# * marks the source's active call; other numbers are inactive results; . = no result given. Shown are actives, neighbours in structure and some others; about 2.4% of the full set was active somewhere.
SMILES,M1 antag,CHRM1 agonist,M1 PAM parental,CHO-K1 Ca antag,CHO-K1 Ca ag,CHRM1 PAM
Cc1nn(C)cc1CN1CCCC(C(=O)c2ccc(-c3ccccc3)c(F)c2)C1 (centres undefined),52*,-9,15,12,26*,-26
COc1cccc(N(C(=O)c2sc(C)nc2C)C(C(=O)NCC2CCCO2)c2ccccc2)c1 (centres undefined),-17,-1,-5,27*,5,11
CC1CCN(CCCCOc2cccc(C(C)C)c2)CC1,70*,-5,-24,10,1,-31
Cc1ccc(S(=O)(=O)c2nc(/C=C/c3ccccc3)oc2N2CCC(C(N)=O)CC2)cc1,10,-1,-13,15,0,-5
CCn1c(SCC(=O)NCCc2ccccc2)nnc1-c1cccs1,-12,-3,10,6,0,4
C=CCc1ccc(OCCCCCN2CCOCC2)c(OC)c1,46*,-5,12,-12,1,-21
CC(C)(C)c1cc(NC(=O)Nc2ccc(Br)cc2Cl)no1,28*,-6,9,-15,0,-16
COc1ccc(S(=O)(=O)N2CCCCC2)cc1NC(=O)CN(Cc1ccco1)Cc1ccco1,44*,7,-2,3,10,-20
CCC(=O)N1CCN(c2ccc(NC(=S)NC(=O)COc3ccccc3)cc2)CC1,30*,2,-5,2,15,-16
CN(CCOc1ccc(Cl)cc1)C(=O)c1cc(-c2ccco2)nc2ccccc12,38*,-1,-3,24*,9,-11
c1ccc(COc2ncnc3c2ncn3CCCNCC(c2ccccc2)c2ccccc2)cc1,-3,-2,20,-1,4,2
CC(=O)c1ccc(OCC(=O)NCCC2=CCCCC2)cc1,-19,-6,-3,-2,1,24*
Cc1cccc(N2C(=O)C(O)=C(C(=O)c3cccs3)C2c2ccc(C(C)C)cc2)n1 (centres undefined),-2,21*,22,-16,1,2
COc1ccc(NC(=O)CCN2CCN(S(=O)(=O)c3ccc(Cl)cc3)CC2)cc1,-9,1,33,-35,4,8
COc1cccc(NS(=O)(=O)c2ccc3c(c2)CCN3C(C)=O)c1,20,-6,-18,8,14,-14
COCCNC(=S)N(CCc1c(C)[nH]c2ccccc12)Cc1cccnc1,5,-6,0,-14,1,4
CCN(CC)CC(=O)NCC1(c2ccccc2)CCCC1,66*,-8,-6,7,0,-27
O=C(NNC(=O)c1ccc(-n2cncn2)c([N+](=O)[O-])c1)c1cccc(Cl)c1,-6,-2,-16,48*,1,5
O=C(Nc1ccc(Cl)cc1)Nc1nc(-c2ccccc2O)cs1,35*,9,-9,15,17*,-11
COc1cccc(CNC(=O)Cn2ncc3c(=O)oc4ccccc4c32)c1,-21,-2,9,-14,1,2
COc1cccc(CNc2ccc(F)c([N+](=O)[O-])c2)c1O,90*,3,-16,13,3,-15
Cc1cc(N2CCCC2)ccc1/C=C1\NC(=S)N(C)C1=O,18,23*,-1,20,17*,-13
Cc1cc(C)c2c(CN3CCN(Cc4ccc5c(c4)OCO5)CC3)cc(=O)oc2c1,33*,-7,18,-10,1,-27
CC[C@H](C)[C@H]1CNC(=O)C(=O)N1CC1CCN(CC2CCC(C)CC2)CC1 (some centres undefined),-9,-10,23,-24,0,4
Cc1cc(C)nc(SCCCNCc2ccc(Br)cc2)n1,8,27*,-14,7,2,-10
SMILES,M1 antag,CHRM1 agonist,M1 PAM parental,CHO-K1 Ca antag,CHO-K1 Ca ag,CHRM1 PAM
O=Cc1cc([N+](=O)[O-])ccc1N1CCN(Cc2ccc3c(c2)OCO3)CC1,35*,-6,-7,-10,10,-30
CCOC(=O)C1=C(SCC)c2cc3c(n2C1=O)CCCC3,2,-6,4,-4,-1,-1
O=C1CC(O)(C(F)F)Oc2ccc3ccccc3c21 (centres undefined),5,-4,10,0,0,-1
CC1Oc2ccc(C#N)cc2N(Cc2cccc(F)c2)C1=O (centres undefined),-13,-9,9,-16,1,3
CCN(CC)S(=O)(=O)c1cccc(NC(=O)CNc2cccc(S(=O)(=O)N3CCCC3)c2)c1,42*,-1,-17,32*,6,-11
CCCCn1nnnc1C1(C)CCC(=O)N1Cc1cccc(F)c1 (centres undefined),.,.,-1,6,0,.
COc1ccc(-n2c(C)cc(C(=O)COC(=O)c3ccc(O)cc3O)c2C)cc1,30,-1,-6,-3,6,-10
CCn1c(C)nc2cc(C(=O)N/N=C/c3ccc(N4CCOCC4)cc3)ccc21,6,-6,13,-6,3,-6
COC(=O)c1cc(C(=O)OCC(=O)N(C)c2ccccc2)cc([N+](=O)[O-])c1,-13,-10,9,-13,1,9
Cc1ccc(C(=O)NNC(=O)c2ccc(S(=O)(=O)N(C)c3ccccc3)cc2)cc1,-1,-1,6,3,2,1
O=C(Nc1cccc(Cl)c1)ON=C1c2ccccc2-c2ccccc21,29*,-9,-15,21,2,-16
Oc1c(/C=C/C=C/C=Nc2ccccc2)sc(=S)n1Cc1ccccc1,-14,-4,18,-12,3,8
CCOC(=O)C1(C)CCCCN1C(=O)c1ccc(N(C)C)cc1 (centres undefined),-13,0,-3,18,0,10
COc1cccc(CN(C)C(=O)c2cc(-c3cccs3)nc3ccccc23)c1,54*,0,5,27*,6,-16
CCn1nc(C(=O)OCC(=O)N(CCC#N)c2ccccc2)c2ccccc2c1=O,-1,-4,13,-16,2,2
O=C1CSC(c2ccc([N+](=O)[O-])cc2)N1CCN1CCCCC1 (centres undefined),-8,19*,12,-21,1,3
Cc1ccc(C(C(=O)NC2CCCCC2)N(CC2CCCO2)C(=O)CNC(=O)c2cccs2)cc1 (centres undefined),37*,-1,-2,-1,0,-18
Cn1cc(S(=O)(=O)c2ccccc2)n(C)c1=O,-1,-3,8,-8,0,5
